Measurements from the supplement of paper PMC6331611.
± gives the standard deviation of the averaged measurements. Over roughly 1,600 compounds, “normalized intracellular growth (luminescence, IQM-normalized) in RAW264.7 macrophages” has its median near 1; the lowest 2% begin near 0.43. The full list was thinned out, with the lowest values kept by preference.

System: Salmonella enterica serovar Typhimurium SL1344
Assay: normalized intracellular growth (luminescence, IQM-normalized) in RAW264.7 macrophages (fraction of plate interquartile mean); higher = more bacterial growth (less inhibition)
Details: 10 µM

SMILES | normalized intracellular growth (time point: T3 (3 h)) | normalized intracellular growth (time point: Tfinal (~6 h))
O=c1[nH]cc(F)c(=O)[nH]1 | 0.731 ± 0.089 | 0.153 ± 0.006
CC1=C(C(=O)O)N2C(=O)[C@@H](NC(=O)[C@H](N)c3ccc(O)cc3)[C@H]2SC1 | 0.982 ± 0.0066 | 0.831 ± 0.018
CC(O)CC(C)(C)O (centres undefined) | 1.05 ± 0.086 | 0.769 ± 0.19
C=C(C)[C@H]1CC=C(C)CC1 | 0.96 ± 0.013 | 1.1 ± 0.098
CC1(C)[C@H]2CC[C@]1(CS(=O)(=O)O)C(=O)C2=Cc1ccc(C=C2C(=O)[C@@]3(CS(=O)(=O)O)CC[C@@H]2C3(C)C)cc1 | 0.978 ± 0.028 | 1.17 ± 0.22
Nc1nc(N)c2nc(CNc3ccc(C(=O)N[C@@H](CCC(=O)O)C(=O)O)cc3)cnc2n1 | 0.994 ± 0.021 | 1.09 ± 0.15
CCCCCCCC/C=C\CCCCCCCC(=O)O.NCCO | 1.05 ± 0.035 | 1.09 ± 0.041
CC[C@H]1OC(=O)[C@H](C)[C@@H](O[C@H]2C[C@@](C)(OC)[C@@H](O)[C@H](C)O2)[C@H](C)[C@@H](O[C@@H]2O[C@H](C)C[C@H](N(C)C)[C@H]2O)[C@](C)(OC)C[C@@H](C)C(=O)[C@H](C)[C@@H](O)[C@]1(C)O | 1.09 ± 0.015 | 0.976 ± 0.071
Nc1ccc(C(=O)O)cc1 | 1.023 ± 0.0022 | 0.829 ± 0.11
CC[C@H]1OC(=O)[C@H](C)C(=O)[C@H](C)[C@@H](O[C@@H]2O[C@H](C)C[C@H](N(C)C)[C@H]2O)[C@](C)(OC)C[C@@H](C)C(=O)[C@H](C)[C@H]2N(CCCCn3cnc(-c4cccnc4)c3)C(=O)O[C@]12C | 1.01 ± 0.086 | 0.0132 ± 0.0042
O=C(c1cccnc1)N1CCOCC1 | 1.01 ± 0.09 | 0.728 ± 0.18
O=c1[nH]c(=O)n([C@H]2C[C@H](O)[C@@H](CO)O2)cc1F | 0.699 ± 0.043 | 0.209 ± 0.03
O=C(NCCCN1CCOCC1)c1ccc(Cl)cc1 | 1.25 ± 0.11 | 1.35 ± 0.15
COCC1=C(C(=O)OC(C)OC(=O)OC(C)C)N2C(=O)[C@@H](NC(=O)/C(=N\OC)c3csc(N)n3)[C@H]2SC1 (some centres undefined) | 0.953 ± 0.066 | 1.06 ± 0.2
CC(C)(C)C(=O)C(Oc1ccc(Cl)cc1)n1ccnc1 (centres undefined) | 1.042 ± 0.0043 | 1.12 ± 0.016
Cc1c2oc3c(C)ccc(C(=O)N[C@@H]4C(=O)N[C@H](C(C)C)C(=O)N5CCC[C@H]5C(=O)N(C)CC(=O)N(C)[C@@H](C(C)C)C(=O)O[C@@H]4C)c3nc-2c(C(=O)N[C@@H]2C(=O)N[C@H](C(C)C)C(=O)N3CCC[C@H]3C(=O)N(C)CC(=O)N(C)[C@@H](C(C)C)C(=O)O[C@@H]2C)c(N)c1=O | 0.861 ± 0.057 | 1.05 ± 0.12
Cc1nnc(SCC2=C(C(=O)O)N3C(=O)[C@@H](NC(=O)Cn4cnnn4)[C@H]3SC2)s1 | 1.09 ± 0.087 | 1.2 ± 0.074
Cc1nccnc1N1CCCCC1 | 1.09 ± 0.057 | 0.933 ± 0.023
S=C1SCN(Cc2ccccc2)CN1Cc1ccccc1 | 1.01 ± 0.087 | 0.779 ± 0.14
OCC(S)CS (centres undefined) | 0.927 ± 0.011 | 1.03 ± 0.053
CC(C)C[C@@H]1NC(=O)[C@H](CCCN)NC(=O)[C@H](C(C)C)NC(=O)[C@H](Cc2ccc(O)cc2)N[C@@H](CCC(=O)O)C(=O)N[C@@H](CC(N)=O)C(=O)[C@@H](Cc2ccccc2)NC(=O)[C@H](Cc2ccccc2)NC(=O)[C@@H]2CCCN2C(=O)[C@@H](Cc2ccccc2)NC1=O | 0.95 ± 0.055 | 1 ± 0.064
CC(=O)[C@@]1(O)CC[C@H]2[C@@H]3C=C(Cl)C4=CC(=O)[C@@H]5C[C@@H]5[C@]4(C)[C@H]3CC[C@@]21C | 1.06 ± 0.049 | 0.762 ± 0.26
Nc1nc(=O)[nH]cc1F | 1.07 ± 0.058 | 1.28 ± 0.1
CC(C)Nc1ncccn1 | 0.928 ± 0.053 | 1.05 ± 0.2

SMILES | normalized intracellular growth (time point: T3 (3 h)) | normalized intracellular growth (time point: Tfinal (~6 h))
NC(=O)NC(=O)Cc1ccccc1 | 0.993 ± 0.021 | 0.979 ± 0.038
O=c1[nH]c(=O)n([C@H]2C[C@H](O)[C@@H](CO)O2)cc1I | 1.005 ± 0.0041 | 1.01 ± 0.2
CN(Cc1cnc2nc(N)nc(N)c2n1)c1ccc(C(=O)NC(CCC(=O)O)C(=O)O)cc1 (racemic) | 1.05 ± 0.046 | 0.825 ± 0.024
CO/N=C(\C(=O)N[C@@H]1C(=O)N2C(C(=O)OC(C)OC(C)=O)=C(COC(N)=O)CS[C@H]12)c1ccco1 (some centres undefined) | 1.09 ± 0.063 | 0.977 ± 0.23
Nc1nc(/C(=C/CC(=O)O)C(=O)N[C@@H]2C(=O)N3C(C(=O)O)=CCS[C@H]23)cs1 | 0.951 ± 0.059 | 0.0259 ± 0.0032
CNC(=N)NCCC[C@H](N)C(=O)O | 1.11 ± 0.029 | 0.921 ± 0.26
NC(=O)[C@@H]1CCCN1C(=O)[C@H](Cc1c[nH]cn1)NC(=O)[C@@H]1CCC(=O)N1 | 1.02 ± 0.038 | 0.959 ± 0.044
CC(C)(C)CC(C)(C)c1cc(Cc2cc(C(C)(C)CC(C)(C)C)cc(-n3nc4ccccc4n3)c2O)c(O)c(-n2nc3ccccc3n2)c1 | 1.02 ± 0.096 | 1.19 ± 0.3
CCCCCCCCCCC[C@@H](C[C@@H]1OC(=O)[C@H]1CCCCCC)OC(=O)[C@H](CC(C)C)NC=O | 0.987 ± 0.091 | 1.21 ± 0.048
CCCCCCCCCCOc1cc2c(O)c(C(=O)OCC)cnc2cc1OCC | 0.942 ± 0.08 | 0.973 ± 0.13
Cc1oc(=O)oc1CN1CCN(c2cc3c(cc2F)c(=O)c(C(=O)O)c2n3C(C)S2)CC1 (centres undefined) | 1.14 ± 0.069 | 0.0187 ± 0.0013
C=CC1=C(C(=O)O)N2C(=O)[C@@H](NC(=O)/C(=N\O)c3csc(N)n3)[C@H]2SC1 | 0.973 ± 0.034 | 0.0262 ± 0.0031
CO/N=C(\C(=O)N[C@@H]1C(=O)N2C(C(=O)O)=C(CSc3nnnn3C)CS[C@H]12)c1csc(N)n1 | 0.987 ± 0.052 | 0.935 ± 0.032
COc1ccc2cc(C(C)C(=O)O)ccc2c1 (centres undefined) | 1.04 ± 0.036 | 1.09 ± 0.089
CO/N=C(\C(=O)N[C@@H]1C(=O)N2C(C(=O)O)=C(COC(C)=O)CS[C@H]12)c1csc(N)n1 | 0.898 ± 0.017 | 0.178 ± 0.0072
CC1(C)OC(=O)C(OCC2CC2)=C1c1ccc(S(C)(=O)=O)cc1 | 1.15 ± 0.017 | 1.2 ± 0.13
CCCCC(CC)COC(=O)c1ccccc1O (centres undefined) | 1.05 ± 0.055 | 0.89 ± 0.17
C[C@]12C=CC(=O)C=C1CC[C@@H]1[C@@H]2[C@@H](O)C[C@@]2(C)[C@H]1CC[C@]2(O)C(=O)CO | 0.8 ± 0.15 | 0.888 ± 0.078
NCCNCCNCCN | 0.972 ± 0.044 | 1.2 ± 0.037
COC(=O)N/N=C/c1c[n+]([O-])c2ccccc2[n+]1[O-] | 0.957 ± 0.032 | 0.309 ± 0.16
CNC(=O)c1c(I)c(NC(C)=O)c(I)c(C(=O)O)c1I | 1.01 ± 0.056 | 0.883 ± 0.21
CC(=O)OCC1=C(C(=O)O)N2C(=O)[C@@H](NC(=O)CSc3ccncc3)[C@H]2SC1 | 1 ± 0.024 | 0.957 ± 0.042
CCc1cn([C@H]2C[C@H](O)[C@@H](CO)O2)c(=O)[nH]c1=O | 1.09 ± 0.034 | 0.868 ± 0.01
